# MARV entry inh = qHTS for inhibitors of binding or entry into cells for Marburg Virus. Potency, µM (series often up to 37.8 µM), without a hit: at the highest dose activity change, negative = inhibition, usual class: inhibitors. Marburg virus pseudotyped entry inhibition, cell reporter. 1.8% of 300,000 active. AID 540276, 2011; calls by dose curve; tested in HEK293 cells; further: potency means the concentration at half of the fitted maximal effect; on the % scale 0 is the no-effect control and ±100 the full control effect
# SARS PLP yeast = qHTS of Yeast-based Assay for SARS-CoV PLP. S. cerevisiae expressing SARS-CoV PLpro, growth rescue. Potency, µM (titrated, usually from 32.9 µM), for the others: top-dose activity, positive = growth rescue, most hits filed as activators. 0.19% of 330,000 active. AID 485353, 2010; calls by dose curve; further: potency means the concentration at half of the fitted maximal effect; 0% is about no effect; nearly all actives have a fitted effect of over 55% in size
# Lassa entry inh = qHTS for Inhibitors of binding or entry into cells for Lassa Virus; Lassa virus pseudotype entry inhibition, cell reporter; Potency, µM (highest dose often 37.9 µM), without a hit: at the top dose activity change, negative = inhibition, most hits filed as inhibitors; 1.2% of 300,000 active; calls by dose curve; tested in HEK293 cells; further: potency means the concentration at half of the fitted maximal effect; on the % scale 0 is the no-effect control and ±100 the full control effect; nearly all actives have a fitted effect of over 50% in size
# HCV inh = qHTS Assay for Inhibitors of Hepatitis C Virus (HCV) | Huh7.5.1 HCVcc-Cre infection, luciferase reporter, 44 h | Potency, µM (top dose mostly 41.8 µM), inactives show top-dose activity change, negative = inhibition, most hits filed as inhibitors | 3.4% of 340,000 active; active means well fitted inhibition curve with a large enough effect; inconclusive means small, poorly fitted or top-dose-only effect, or another doubt; inactive means no such curve, though single readings can be large or run the other way; further: potency means the concentration at half of the fitted maximal effect; on the % scale 0 is the no-effect control and ±100 the full control effect
#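 Seed cells (1,000/well) for 4 h; treat with compound and infect with HCVcc-Cre, moi about 0.5. Incubate 44 h, then detect luciferase activity.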
# HCMV inh = qHTS Assay for inhibitors of the human cytomegalovirus (HCMV). HFF cells, HCMV-luciferase reporter, 72 h; hits give low values. activity change, negative = inhibition, % at 57.5 µM. 4.5% of 410,000 active; in the data active means activity change below about -60%; inconclusive means no clear call, values can overlap the other calls; inactive means above about -39%; further: on the % scale 0 is the no-effect control and ±100 the full control effect
#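 Steps: HFFs plated, 16 h 37C; compounds added; HCMV-luciferase added to MOI 1 PFU/cell; 72 h 37C; OneGlo reagent, 5 min room temperature; luminescence read, normalized to controls.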
# FMDV inh = High Throughput Screening for Foot and Mouth Disease Virus Antivirals; AID 1159524, 2015; Potency, µM (titrated, usually from 57.9 µM), for the others: at the top dose activity change, negative = inhibition, usual class: inhibitors; 1.2% of 410,000 active; FMDV antiviral cell-based qHTS; calls by dose curve; tested in HEK293T cells; further: read-out not given here; potency means the concentration at half of the fitted maximal effect; on the % scale 0 is the no-effect control and ±100 the full control effect; nearly all actives have a fitted effect of over 45% in size
# Starred values were filed as active, the others as inactive; ? = inconclusive; · = not tested or not shown; [ ] = another dose, or the depositor's remark. A selection: hits, their analogues and other compounds. The true share with any hit is near 8%.
SMILES,MARV entry inh,SARS PLP yeast,Lassa entry inh,HCV inh,HCMV inh,FMDV inh
COc1ccc(-c2coc3c(C(=O)Nc4ccc(OC)nc4)cccc23)c(C)c1,·,·,·,·,-32.2,?
Cc1ccc2[nH]c(=O)c3cc(C(=O)N(CCCOC(C)C)Cc4ccco4)sc3c2c1,10µM*,-6.5%,·,?,?,?
Oc1ccc(-c2cn3cc(C(F)(F)F)ccc3n2)cc1,5.8µM*,-16.9%,2µM*,-2.7%,-26.7,-26.7%
CCCCCn1c(=O)[nH]c2cc(C(=O)N3CCN(c4ccc(OC)cc4)CC3)ccc2c1=O,?,·,11.5%[46.1 µM],·,-20.2,-22.8%
CCN1C(=O)CC(CC(=O)N2CCC(c3nc4ccc(F)cc4[nH]3)CC2)(c2ccccc2C)C1=O (stereo not drawn),·,·,·,·,·,-11.1%
COc1cccc(NC(=O)C2(C)CCN2Cc2ccccc2OC(F)F)c1 (stereo not drawn),·,·,·,·,?,-26.0%
C=CCOC(=O)C(C(C)=O)C(NC(=O)OC)c1ccc(Cl)cc1 (stereo not drawn),-10.3%[14.2 µM],·,·,·,·,·
COc1ccc2c(c1)c(=O)c(C(=O)c1ccccc1)cn2CC(=O)Nc1ccc2c(c1)OCO2,0.2%[46.1 µM],·,0.5%[46.1 µM],·,-103.1*,-11.0%
CCn1c(CNC(=O)c2ccc(OC)cc2)nnc1SCC(=O)Nc1cccc(C)c1,24.7%[46.1 µM],·,4.8%[46.1 µM],·,19.5,-8.6%
COc1cccc(CNC(=O)C2=C(C)C(=O)OC23CCN(C(C)=O)CC3)c1OC,·,·,13.2%[46.1 µM],·,0.0,-8.6%
Cn1c(Oc2ccc(F)cc2)nc2c1c(=O)n(Cc1ccccc1Cl)c(=O)n2C,?,·,?,·,-10.3,17.8µM*
COc1ccc(-c2oc3ncn4nc(COc5cccc(C)c5C)nc4c3c2-c2ccc(OC)cc2)cc1,8.5%[46.1 µM],·,?,·,-2.3,-15.5%
CN(C)c1ccc(-c2[nH][nH]c(=O)c2NC(=O)c2ccc3ccccc3n2)cc1,·,·,·,·,-62.7*,-10.1%
C=CCN(c1ccccc1)S(=O)(=O)c1cccc(C(=O)Nc2nnc(SCC)s2)c1,-7.1%,-10.6%,-13.7%,-6.4%,-62.2*,-19.5%
CCN(C(=O)c1cn(CC)c(=O)c2cc(OC)c(OC)cc12)c1ccc(C)c(C)c1,-14.0%[46.1 µM],·,-18.1%[46.1 µM],·,-1.1,-12.8%
Cc1cc(N=Cc2c(O)n(-c3cccc(Cl)c3)c(=O)c3ccccc23)no1,-24.7%,17.2%,?,15.6%,-60.2*,-18.2%
Cc1ccc(S(=O)(=O)N2CCN(c3ncnc4sccc34)CC2)cc1,·,-9.2%,·,6.31µM*,-84.7*,?
CCOc1cccc(CNCCc2c(C)[nH]c3ccc(OC(F)(F)F)cc23)c1O,·,-1.0%,·,?,-100.8*,14.1µM*
Cc1nn(Cc2ccccc2Cl)c(C)c1NC(=O)c1ccn(C)n1,-13.8%,9.7%,2.5%,1.8%,0.7,-7.3%
COc1ccc(-n2c(-c3ccc(Cl)cc3)c[n+]3c2CCCCC3)cc1,2.8%,0.5%,·,-8.2%,-80.0*,0.0%
O=C(/C=C/c1ccco1)Nc1ccc(F)cc1,·,-3.4%,-15.9%[46.1 µM],·,-11.1,25.7%
S=c1[nH]nc(-c2cccs2)n1/N=C/c1cn(-c2ccccc2)nc1-c1cccs1,?,2.9%,?,?,95.4,5.4%
Clc1ccc(OCCCN2CCCC2)cc1Cl,?,-5.5%,?,?,9.8,-5.1%
CNc1oc(-c2ccc(C)cc2)nc1P(=O)(c1ccccc1)c1ccccc1,?,-1.9%,20.6µM*,?,-10.8,-17.7%
CCCNC(=O)OC[C@@H]1O[C@H](CCO/N=C(\C)CCN2CCCCc3nc(C)c(C)cc32)C=C[C@@H]1Oc1ccc(OC)cc1,-26.3%[14.2 µM],·,·,·,·,·
SMILES,MARV entry inh,SARS PLP yeast,Lassa entry inh,HCV inh,HCMV inh,FMDV inh
CCOC(=O)c1cccc(NC(=O)C2CCN(S(=O)(=O)c3cn(C)cn3)CC2)c1,·,·,?,·,31.2,3.7%
Cc1ccc(-c2noc(C3CCN(C(=O)Nc4ccc(C#N)cc4)CC3)n2)o1,5.5%,-4.8%,?,10µM*,-83.7*,-21.6%
COc1ccc(CNC(=O)c2cccc3c(-c4cnn(C)c4)coc23)cc1OC,·,·,·,·,?,15.8µM*
Cc1ccc2c(=O)cc(C(=O)Nc3ccc(S(=O)(=O)N(C)Cc4ccccc4)cc3)oc2c1,-23.8%[46.1 µM],·,20.0%[46.1 µM],·,-15.6,-26.5%
CCOC(=O)c1c(C)oc2c1C(=O)c1ccccc1C2=O,?,-0.6%,?,5.62µM*,-15.2,-20.7%
Nc1c(C(=O)Nc2cccc(F)c2)c2ccccn2c1C(=O)c1ccccc1,-1.3%[46.1 µM],·,18.1%[46.1 µM],·,12.5,-13.5%
COc1ccc(-n2c(C)cc(/C=N/Nc3nnc(C)n3N)c2C)cc1,?,-34.9%,-16.5%,11.2µM*,-22.7,-10.3%
O=C1N/C(=C\c2ccc(N3CCOCC3)c(F)c2)C(=O)N1Cc1ccccc1,?,2.6%,?,-15.5%,?,-15.7%
COc1cc(OC)c(N(C)C(=O)C2CCCN(c3ncnc4c3nc3n4CCCCC3)C2)cc1Cl (stereo not drawn),·,·,?,·,5.5,?
COc1ccc(C(=O)NCCC2=CCCCC2)cc1,7.31µM*,-8.0%,?,5.9%,-4.0,12.6µM*
CC(=O)C1=NN(c2ccccc2)C(c2cccs2)N1c1ccc(N(C)C)cc1 (stereo not drawn),?,-9.6%,20.6µM*,?,-80.5*,15.8µM*
CNC(=O)c1cccnc1Nc1cccc(C(F)(F)F)c1,30.9%,-61.8%,0.5%,10µM*,14.3,0.0%
O=C(Nc1ccc(NC(=O)c2ccco2)nc1)c1cccc(F)c1,?,-1.8%,10µM*,?,14.6,-1.9%
Cc1cccc(S(=O)Cc2ccc(C(=O)NC3CCCCCC3)o2)c1 (stereo not drawn),·,·,-20.5%[46.1 µM],·,11.0,-3.0%
Cc1cc(Br)c(NC(=O)CN(C)CCOc2ccccc2)c(Br)c1,·,-5.8%,·,?,-26.1,-5.0%
CC(=NCCN1CCOCC1)C1=C(O)c2ccccc2C1=O,?,-2.1%,17.9%,6.3%,-102.4*,18.8%
CC(=O)c1c(-c2ccc(Cl)cc2)c2ccccc2[nH]c1=O,-11.1%[46.1 µM],0.5%,?,-17.2%,?,-15.2%
Clc1ccc(CSc2nc3ncccc3[nH]2)cc1,?,·,·,·,80.5,15.5%
CCCNC(=O)c1cc2c3ccccc3n(C)c2s1,-21.9%,-18.9%,?,?,76.4,3.6%
COc1ccc(-c2csc(=Nc3ccccc3)n2CCO)cc1F,?,·,-23.6%[46.1 µM],·,-8.3,?

# Screening results deposited in PubChem by National Center for Advancing Translational Sciences (NCATS).
